Assay outcomes (PubChem BioAssay)
ADAM17 inh – inhibits human ADAM17 | P78536 | recombinant ADAM17, EDANS/DABCYL FRET peptide cleavage | inhibition, % at 6.95 µM | actives 0.83% (n = 370,000) | AID 720648;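 active = inhibition above the mean of compounds lying between control limits plus 3 SD, set per campaign, cut at about 8.5% in these data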;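 also: 0% = DMSO-only wells as the low control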
rCAG RNA binder – molecules binding r(CAG) RNA repeats. inhibition, % at 3 µM. actives 1.3% (n = 370,000). r(CAG) RNA repeat, TO-PRO-1 dye displacement fluorescence;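 active = inhibition above the plate cutoff, the mean of all test compounds on that plate plus 3 SD, cut at about 35% in these data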;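 also: 0% = DMSO alone and 100% = 100 µM mitoxantrone as full dye displacement; higher means more dye released from RNA so lower well fluorescence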
ADAM10 inh – inhibits human ADAM10; AID 720582; recombinant ADAM10, EDANS/DABCYL FRET peptide cleavage, 3 h; actives 0.62% (n = 370,000); inhibition, % at 7 µM; O14672;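 active = inhibition above a per-campaign cutoff equal to the mean of compounds falling between control-based bounds plus 3 SD, cut at about 20% in these data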;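 also: 0% = DMSO wells while the 100% control is not disclosed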
KLK7 zymogen act – activates the human kallikrein-7 zymogen; purified proKLK7, EDANS-DABCYL substrate fluorescence; 100% is mature enzyme control, 0% vehicle; actives 0.9% (n = 370,000); P49862; AID 652039; activation, % at 7 µM;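 active = activation above the mean of all tested compounds plus 3 SD, computed per campaign excluding outliers beyond control limits, cut at about 13% in these data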
Target sequence (P49862 whole entry, looked up): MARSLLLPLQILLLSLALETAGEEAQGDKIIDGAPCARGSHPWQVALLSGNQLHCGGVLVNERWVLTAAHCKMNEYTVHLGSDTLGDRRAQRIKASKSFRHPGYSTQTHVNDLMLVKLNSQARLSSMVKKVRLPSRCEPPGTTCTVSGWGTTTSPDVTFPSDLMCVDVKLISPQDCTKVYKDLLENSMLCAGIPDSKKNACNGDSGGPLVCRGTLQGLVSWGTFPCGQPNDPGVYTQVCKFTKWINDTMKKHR
AHR activator – activates the human aryl hydrocarbon receptor. actives 2.5% (n = 320,000). activation, % at 5 µM. AHR-responsive luciferase reporter cells, luminescence; in the data active = activation above about 47%;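 also: 0% = vehicle wells and 100% = reference agonist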
NR3A LBD binder – NR3A (human) ligand-binding domain modulation; NR3A LBD differential scanning fluorimetry, Tm shift; 0% = protein alone, 100% = glycine-bound protein; actives 2.5% (n = 340,000); AID 1259313; Tm shift relative to glycine control, % at 25 µM;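 active = melting temperature shift of at least 10% of the positive control shift, at one fixed dose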
ADAM10 confirm – confirmation of inhibitors of human ADAM10 | shares compounds with ADAM10 inh | ADAM10 QFRET peptide cleavage, EDANS fluorescence | inhibition, % at 6.95 µM | actives 1% (n = 2,100) | AID 743208;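 active = inhibition above about 20% chosen separately for each screening run, limit read from the data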;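 also: 0% = DMSO wells and 100% = marimastat wells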
ADAM17 ctr – ADAM17 inhibition, counter-screen for ADAM10 exosite hits. shares compounds with ADAM10 inh. ADAM17 QFRET peptide cleavage, EDANS fluorescence. inhibition, % at 6.95 µM. actives 0.5% (n = 2,100). AID 743214;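 active = mean triplicate inhibition above the solvent-only control wells' mean plus 3 SD, cut at about 12% in these data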;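 also: 0% = DMSO wells and 100% = marimastat wells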
ADAM10 ctr – ADAM10 inhibition, counter-screen for ADAM17 exosite hits; actives 47% (n = 2,900); shares compounds with ADAM17 inh; recombinant ADAM10, EDANS/DABCYL FRET peptide cleavage, 3 h; inhibition, % at 6.95 µM;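 active = mean inhibition over the triplicate runs exceeds the activity threshold set in the earlier primary screen, cut at about 20% in these data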;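 also: 0% = DMSO wells and 100% = marimastat wells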
ADAM17 confirm – human ADAM17 inhibition, confirmation. shares compounds with ADAM17 inh. inhibition, % at 6.95 µM. recombinant ADAM17, EDANS/DABCYL QFRET peptide cleavage. actives 65% (n = 2,900);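 active = mean inhibition across replicates above the hit cutoff set in the primary screen, cut at about 8.5% in these data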;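 also: 0% = DMSO wells and 100% = marimastat wells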
Active calls of the source: *; i = inactive; . = no result given. Rows were chosen to be rich in hits. Some 7% of all compounds tested hit in one or more screens of this group.

SMILES	ADAM17 inh	rCAG RNA binder	ADAM10 inh	KLK7 zymogen act	AHR activator	NR3A LBD binder	ADAM10 confirm	ADAM17 ctr	ADAM10 ctr	ADAM17 confirm
COc1ccc(-n2c(=S)[nH]c3cc(C(=O)NCc4ccccc4)ccc3c2=O)c(OC)c1	9.0*	9	24*	1	0	-5	1	1	12	10*
C/C(=N\NC(=O)CSc1nnc(-c2ccccc2)n1-c1ccc(C)cc1)c1ccc(-c2ccccc2)cc1	1	7	-4	-1	.	.	.	.	.	.
COc1ccc(S[C@]2(C(=O)N3CCOCC3)CC(=O)N(c3ccccc3)[C@@H]2c2ccc(OC)cc2)cc1	4	5	3	2	.	.	.	.	.	.
CCOC(=O)c1ccc(-c2ccc3ncnc(NCc4csc(C)n4)c3c2)o1	i	4	i	-55	.	.	.	.	.	.
O=C(Nc1ccc(OC(F)F)cc1)Nc1cccc(C(F)(F)F)c1	10*	10	25*	0	-2	39*	2	0	31*	16*
CC(C)(C)c1ccc(-c2cc(-c3ccccc3O)[nH]n2)cc1	17*	17	34*	0	8	19*	11	4	22*	11*
Cc1ccc(/C=N/NC(=O)c2cc(C)oc2C)o1	-2	0	-7	0	13	-1	.	.	.	.
CCCCC[C@@H](C)N1C[C@@H](COCc2ccccc2)Oc2cc(N3CC[C@H](O)C3)ccc2S1(=O)=O	9.1*	5	22*	0	.	.	11	3	34*	18*
Cc1cccc(NC(=O)c2ccc(NS(=O)(=O)c3cccc4cccnc34)cc2)c1	13*	10	24*	0	.	30*	4	1	24*	15*
COc1ccc(S(=O)(=O)Nc2ccc(Nc3ccccc3)cc2)cc1	12*	11	21*	0	-2	9	7	1	13	11*
COc1ccc(CCNC(=O)c2ccc3c(c2)N(Cc2ccc(C)cc2)CCS3)cc1OC	.	.	.	.	3	-2	.	.	.	.
CC(C)C1C(=O)N(Cc2cn(CC3CCCCC3)nn2)CCS(=O)(=O)N1Cc1ccc(-c2ccccc2)cc1 (centres undefined)	11*	15	22*	0	.	.	14	3	38*	15*
O=[N+]([O-])c1cc(S(=O)(=O)Nc2ccccc2)ccc1N1CCN(c2ccccc2)CC1	11*	14	24*	0	0	20*	11	3	38*	21*
OC(c1ccc(F)c(F)c1)c1nc(-c2cccc(C(F)(F)F)c2)cs1 (centres undefined)	9.4*	4	26*	0	.	.	4	2	18	14*
CCCCCC(=O)NC1CCCCN(Cc2cccc(Cl)c2)C1=O (centres undefined)	4	-3	3	0	.	.	.	.	.	.
CCOC(=O)c1sc(NC(=O)CSc2n[nH]c(CC(C)C)n2)nc1C	8.8*	5	27*	-1	-5	-6	0	0	5	-2
